Out of some 330,000 compounds screened, about 5,800 (1.8%) were called active.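 How the source made its calls: active means inhibition above about 50% at the single tested dose (limit read from the data); inactive means the rest.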 Shown is part of a subset that was picked to be rich in actives.

For this experiment, the target named is Sentrin-specific protease 6 (Homo sapiens) (UniProt Q9GZR1). As to the kind of experiment: inhibition of human SENP6 catalytic domain – biochemical, luminescence, uHTS, primary screen (AID 2599).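 Further: plate controls were DMSO wells with enzyme for no effect and DMSO wells lacking enzyme for full effect.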 The settings on record: Recombinant SENP6 catalytic domain, aminoluciferin luminescence; at 10 µM; active compounds read high.
Sentrin-specific protease 6 (Homo sapiens), sequence (Q9GZR1 628-1112 limits assumed): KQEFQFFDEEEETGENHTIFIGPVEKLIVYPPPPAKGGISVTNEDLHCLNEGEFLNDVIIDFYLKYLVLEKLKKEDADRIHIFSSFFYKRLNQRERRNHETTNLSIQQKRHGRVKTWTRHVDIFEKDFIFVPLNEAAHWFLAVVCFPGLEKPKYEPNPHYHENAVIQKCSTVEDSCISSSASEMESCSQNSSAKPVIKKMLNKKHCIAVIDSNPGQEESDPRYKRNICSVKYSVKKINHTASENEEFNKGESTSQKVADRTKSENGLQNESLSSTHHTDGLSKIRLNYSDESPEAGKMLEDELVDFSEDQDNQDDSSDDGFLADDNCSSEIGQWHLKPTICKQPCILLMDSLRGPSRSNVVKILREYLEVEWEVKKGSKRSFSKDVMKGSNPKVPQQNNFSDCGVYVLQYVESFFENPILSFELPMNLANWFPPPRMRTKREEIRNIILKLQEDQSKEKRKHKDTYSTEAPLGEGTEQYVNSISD
With `O=C(O)c1ccccc1-c1ccccc1C(=O)Nc1cccc2ccccc12`, the inhibition was -15.6% (inactive).

In the case of `CC(C(=O)NC1CCCCC1)N1C(=O)c2cccc3cccc1c23` (stereo unspecified), the inhibition is -3.48% (inactive).

With `CN(C)c1nnnn1-c1ccc(Cl)cc1`, the inhibition was 2.68% (inactive).

Turning to `O=C(/C=C/NCc1ccc(F)cc1)c1ccccc1`, the inhibition is -0.568% (inactive).

For `CCOC(=O)N1CCN(c2cc(C)c([N+](=O)[O-])cc2F)CC1`, the inhibition is -3.66% (inactive).

For the molecule `Cc1cccc(N=Nc2c(C)[nH]n(-c3ccccc3)c2=O)c1`, the inhibition is -17.2% (inactive).

In the case of `COc1cc(C(=O)OC2CCOC2=O)c([N+](=O)[O-])cc1OC` (stereo unspecified), the inhibition was -15.4% (inactive).

For `O=C(/C=C/c1ccc2c(c1)OCO2)NCc1cn2cc(Cl)ccc2n1`, the inhibition is -4.65% (inactive).

Take `Cc1noc(C)c1CSCC(=O)Nc1nc2ccc(Oc3ccccc3)cc2s1`: the inhibition is 14.7% (inactive).

As for `COc1cc(OC)cc(-c2nc(=S)n3ccsc3n2)c1`, the inhibition is -9.64% (inactive).

Take `COc1ccc(CCc2nc(-c3cccs3)no2)cc1`: the inhibition was 19.7% (inactive).

As to `CCCCCCSc1ccc(-c2nc3ccc(Cl)cn3c2NCc2ccccc2)cc1`, the inhibition is -0.449% (inactive).

As for `COc1ccc(-c2cc3ccc(OCc4nn[nH]n4)cc3oc2=O)cc1`, the inhibition is 68.8% (active).

For `CSCCC(NC(=O)c1ccco1)C(=O)NCCc1ccc(F)cc1` (stereo unspecified), the inhibition was 5.31% (inactive).

With `CCn1nccc1C(=O)Nc1ccc(S(=O)(=O)NC23CC4CC(CC(C4)C2)C3)cc1`, the inhibition is 1.42% (inactive).

Turning to `COc1cc(C)nc(N2CCCC(C(=O)NCC(C)C)C2)n1` (stereo unspecified), the inhibition is -10.1% (inactive).

`Cc1cc(C)c(S(=O)(=O)Nc2c(C)n(C)n(-c3ccccc3)c2=O)cc1[N+](=O)[O-]`: the inhibition was -1.02% (inactive).

Regarding `CN(CC1CCCN(CCc2cccc(C(F)(F)F)c2)C1)C(=O)c1ccc2nc[nH]c2c1` (stereo unspecified), the inhibition is -6.57% (inactive).

`N#Cc1ccccc1NC(=O)c1ccc2c(c1)OCO2`: the inhibition was -12.5% (inactive).

Turning to `CCCN(CC(=O)Nc1ccccc1OC)C(=O)CCC(=O)c1ccc(F)cc1`, the inhibition was -2.28% (inactive).

Turning to `COc1ccc(-c2noc(CNC(=O)C(C)Oc3ccccc3)n2)cc1` (stereo unspecified), the inhibition is -14.5% (inactive).

`CCCCC(CC)CNC(=O)C(=O)C1C(=O)Nc2ccccc21` (stereo unspecified): the inhibition is -18.1% (inactive).

On to `Cc1ccc(O)c(CNc2nc3ccccc3n2C)c1`, for which the inhibition is 51.5% (active).

For the molecule `COc1ccc(C/C(C)=N/NC(=O)c2cc(C)oc2C)cc1`, the inhibition was -24.2% (inactive).

On to `CC(CO)(CO)NC(=O)c1ccc(=O)[nH]n1`, for which the inhibition is -1.98% (inactive).

For `CN(CC(=O)Nc1ccc(Cl)cc1)C(=O)CNC(=O)c1ccc2ccccc2c1`, the inhibition is 64.9% (active).

For `COC(=O)c1ccc(/C=C/c2c(-c3ccc(OC)cc3)sc3ccccc23)cc1`, the inhibition is 17.2% (inactive).

Take `O=C(CCC(=O)n1ncc2ccccc21)NCc1ccccc1Cl`: the inhibition is 15.9% (inactive).

As to `O=C(Nc1ccncc1)c1ccc([N+](=O)[O-])cc1Cl`, the inhibition was -18.8% (inactive).

For the molecule `CCN(CC)c1ccc(C(=O)N/N=C/c2ccc(N3CCOCC3)cc2)cc1`, the inhibition was -7.9% (inactive).

As to `CC1(C)C=C2[C@H]3CC[C@@H]4[C@@]5(C)CCC(=O)C(C)(C)[C@@H]5CC[C@@]4(C)[C@]3(C)CC[C@@]2(C(=O)O)CC1`, the inhibition was 12.4% (inactive).

In the case of `O=C(COc1ccc2oc3c(c2c1)CCCC3)Nc1ccccn1`, the inhibition is 56.4% (active).

For the molecule `Cc1c(Cl)cccc1NC(=O)NCCCN1CCCC1=O`, the inhibition was 2.62% (inactive).

As for `O=[N+]([O-])c1cccc(C2=NCCS2)c1`, the inhibition was -2.08% (inactive).

Take `FC(F)(F)c1ccc(-n2cn[nH]c2=S)cc1`: the inhibition is -14.6% (inactive).

Take `O=C(CN1CCN(S(=O)(=O)c2cccc(Cl)c2)CC1)N1CCCCC1`: the inhibition was -12.8% (inactive).

Regarding `CSCc1ccc(C(=O)Nc2cc(C)cc(C)c2)cc1`, the inhibition is 86% (active).

In the case of `CCOc1ccc(OCC)c(NC(=O)CCS(=O)(=O)c2ccc(C)cc2)c1`, the inhibition is -6.59% (inactive).

Take `O=C(OC1CCOC1=O)c1ccc(-c2nc3ccccc3s2)s1` (stereo unspecified): the inhibition was 97.8% (active).

Take `O=C(Nc1ccc(-c2ccc3nncn3n2)cc1)C1CCCCC1`: the inhibition is -18.8% (inactive).

Take `CCCCOc1ccc(-c2nnc(-c3ccco3)o2)cc1`: the inhibition was 67.2% (active).

Turning to `COc1cccc(C(=O)NNC(=O)c2cccc(F)c2)c1`, the inhibition is 0.598% (inactive).

With `COc1ccc(/C=N/OCc2ccccc2C#N)c(OC)c1`, the inhibition is -10.3% (inactive).

Regarding `Cc1noc(/C=C/c2ccco2)c1S(=O)(=O)N1CCC(C(=O)N2CCc3ccccc32)CC1`, the inhibition was -4.32% (inactive).

As to `CCc1c(C)nc2c(-c3ccccc3)c(C)nn2c1Nc1ccc(NC(C)=O)cc1`, the inhibition is -6.24% (inactive).

On to `COc1ccc(N2CCN(C(=O)/C(C#N)=C/c3ccccc3)CC2)cc1`, for which the inhibition is 1.08% (inactive).

As to `CCCn1c(SCC(=O)Nc2c(C)cccc2C)nnc1C(C)C`, the inhibition was -9.77% (inactive).

For `CCCn1nnnc1NCc1ccc(CC)cc1`, the inhibition was -6.18% (inactive).

On to `CC1(C)C2CCC13CS(=O)(=O)NC3C2` (stereo unspecified), for which the inhibition was -8.89% (inactive).

For `O=C(CSC(=S)N1CCOCC1)c1cc(Br)cc(Br)c1O`, the inhibition was -12.1% (inactive).

On to `COc1ccc(OC)c(C(c2nnnn2C(C)(C)C)N2CCc3ccccc3C2)c1` (stereo unspecified), for which the inhibition is -3.29% (inactive).

Consider `CCn1nc(C)c(CN2CCN(Cc3ccc(OC)c(C)c3C)C(CCO)C2)c1C` (stereo unspecified), for which the inhibition is -13.1% (inactive).

Regarding `O=C(CC(c1ccccc1)c1ccccc1)NCC(O)c1ccc([N+](=O)[O-])cc1` (stereo unspecified), the inhibition was -31.1% (inactive).

Consider `Cc1coc2cc3oc(=O)c(CCC(=O)O)c(C)c3cc12`, for which the inhibition is 1.41% (inactive).

For the molecule `O=c1c(-c2cccc(Cl)c2)c[nH]n1-c1ccccc1`, the inhibition was 50.4% (active).

Turning to `Cc1ccc(-c2nc(-c3ccncc3)no2)c(C)c1`, the inhibition is 49.8% (inactive).

As for `O=C(O)CC/C(=C\c1cc2c(cc1Br)OCO2)c1nc2ccccc2s1`, the inhibition was -4.31% (inactive).

With `N#C/C(=C(/O)COC(=O)COc1ccc(Cl)cc1)c1nc2ccccc2[nH]1`, the inhibition is -13.3% (inactive).

In the case of `CCC(=O)Nc1ccc2nn(-c3ccc(F)cc3)nc2c1`, the inhibition is 76.9% (active).

In the case of `Cc1cc(C)n2nc(C(=O)Nc3cccc(S(=O)(=O)N4CCOCC4)c3)nc2n1`, the inhibition was -2.51% (inactive).

For `Cc1cccc(NC(=O)CSCC(=O)Nc2nnc(C3CC3)s2)c1`, the inhibition was -3.73% (inactive).

As for `Cc1ccc(N(C(=O)Cc2cccs2)C2C=CS(=O)(=O)C2)cc1Cl` (stereo unspecified), the inhibition was -12.7% (inactive).

As to `O=C(Nc1nccs1)C1CCN(S(=O)(=O)c2ccc(Cl)c(C(F)(F)F)c2)CC1`, the inhibition was -4.6% (inactive).

For the molecule `CSC1=N/C(=C\C=C\c2cccs2)C(=O)S1`, the inhibition is 77.8% (active).

On to `O=C(COC(=O)c1cc(S(=O)(=O)N2CCOCC2)ccc1F)NC1CC1`, for which the inhibition was -2.29% (inactive).

For the molecule `CCCCCCC12CCC(C(=O)O)(CC1)CC2`, the inhibition was -27.4% (inactive).

Consider `Cc1ccccc1C(=O)NC(=S)Nc1ccc(N2CCN(C(=O)c3ccccc3)CC2)cc1`, for which the inhibition was 2.96% (inactive).

For `Cc1nc(NC(=O)c2ccc3c(c2)OCCO3)ccc1Br`, the inhibition was 70.9% (active).

On to `Cc1[nH]n(C(N)=S)c(=O)c1N=Nc1ccc(Cl)cc1Cl`, for which the inhibition is 96.1% (active).

Consider `COc1ccc(C(=O)Nc2ccc3nc(N4CCCCC4)cc(C)c3c2)cc1OC`, for which the inhibition is -7.43% (inactive).

As to `Cc1coc(C)c1C(=O)CC1(O)C(=O)N(C)c2ccc(Cl)cc21` (stereo unspecified), the inhibition was 0.041% (inactive).

As to `Cc1nn(C)cc1C(=O)c1ccccc1`, the inhibition was 0.575% (inactive).

Consider `O=C(COC(=O)c1ccncc1)c1ccccc1`, for which the inhibition is -26.7% (inactive).

Turning to `O=C(NCc1ccccc1CN1CCCC1)c1cccc(S(=O)(=O)Nc2ccc(F)cc2)c1`, the inhibition was 18.3% (inactive).

Turning to `O=C(Nc1cccc2ccccc12)c1onc2c1CCCC2`, the inhibition was 84% (active).

Turning to `CCCn1nnc(NC(=O)COc2ccc(CC)cc2)n1`, the inhibition was 1.27% (inactive).

In the case of `CC(=O)c1ccc(NC(=O)c2ccc3c(Cl)c4c(nc3c2)CCCC4)cc1`, the inhibition is -20.3% (inactive).

As for `COc1cccc(-c2nc3cc(C)ccc3o2)c1`, the inhibition is 97.8% (active).

As to `CCN(CC)c1ccc(/C=N/NC(=O)CNC(=O)c2cccs2)cc1`, the inhibition was -14.6% (inactive).

As to `CN(CC(=O)Nc1ccc(Cl)cc1)CC(=O)Nc1cccc2ccccc12`, the inhibition is -2.99% (inactive).

On to `CCOC(=O)CSc1nnc(-c2ccc([N+](=O)[O-])cc2)o1`, for which the inhibition was 2.93% (inactive).

On to `O=C(C1=C[C@H](c2coc3ccccc3c2=O)C[C@H](OCc2ccc(CO)cc2)O1)N1CCN(Cc2ccccc2)CC1`, for which the inhibition was -13.7% (inactive).

As to `COc1ccc(C(=O)Nc2ccc(C3(C#N)CCCC3)cc2)cc1OC`, the inhibition is 96.3% (active).

With `COc1ccc([N+](=O)[O-])cc1-c1nc2ccccc2nc1-c1ccccc1`, the inhibition was -3.14% (inactive).

For the molecule `CCN1CC=C2C(C#N)=C(N)C(C#N)(C#N)[C@H](c3ccoc3)[C@H]2C1`, the inhibition was 72.9% (active).

On to `COc1ccc([N+](=O)[O-])cc1N(CC(=O)Nc1ccccc1C(=O)N1CCOCC1)S(C)(=O)=O`, for which the inhibition is -14.4% (inactive).

Take `CCOC(=O)c1sc(NC(=O)c2ccncc2)nc1C`: the inhibition is 97.5% (active).

With `CCCCCC(O)c1cccc(OCc2ccc3ccccc3n2)c1` (stereo unspecified), the inhibition was 23% (inactive).

On to `CCc1ccc2oc(-c3ccc(N)cc3)nc2c1`, for which the inhibition was 96.1% (active).

Consider `Cc1nn(C)c(C)c1S(=O)(=O)N1CCC(CO)(Cc2ccc(Cl)cc2)CC1`, for which the inhibition was -8.17% (inactive).

With `COc1ccc(C2C=C(c3ccc(Br)cc3)Nc3nc(NS(C)(=O)=O)nn32)cc1` (stereo unspecified), the inhibition was 3.75% (inactive).

In the case of `Cc1csc(SCC(=O)Nc2sccc2C#N)n1`, the inhibition is 88.2% (active).

For `COc1ccc(N(Cc2ccccc2)S(=O)(=O)c2cccc(C(=O)O)c2)cc1`, the inhibition was -6.92% (inactive).

For the molecule `CCN(CC)S(=O)(=O)c1ccc(-c2cn3ccc(C)cc3n2)cc1`, the inhibition is 11.7% (inactive).

Turning to `COc1ccc(COC(=O)c2n[nH]c3ccccc23)cc1F`, the inhibition is -5.01% (inactive).

With `Cc1ccc(NC(=O)c2ccccn2)cc1S(=O)(=O)N1CCOCC1`, the inhibition was -7.58% (inactive).

Take `CCOc1cc(CNCc2ccccn2)ccc1OCC(=O)NC(C)(C)C`: the inhibition was 4.74% (inactive).

Turning to `COc1ccc(OC)c(S(=O)(=O)N2CCCC(C(=O)NCCc3ccccc3)C2)c1` (stereo unspecified), the inhibition was -9.45% (inactive).

With `COc1ccc(C(=O)Nc2nc(-c3ccc(OC)cc3)c(-c3ccc([N+](=O)[O-])cc3)s2)cc1`, the inhibition was -31.8% (inactive).

In the case of `Cc1cc2nc(-c3ccc(NC(=O)c4cccnc4)cc3)oc2cc1C`, the inhibition is -15% (inactive).

On to `COc1ccccc1NC(=O)c1cc(Cl)nc2ccccc12`, for which the inhibition was -4.88% (inactive).

One may read the inhibition as the change of the read-out against control, counted positive when it falls.

(Values after PubChem BioAssay AID2599 (Sanford-Burnham Center for Chemical Genomics, 2010).)
